Compound activity (PubChem BioAssay)
HTT aggregate – mutant huntingtin aggregation inhibition | PC12 HttQ103-GFP aggregates, Acumen cytometry, 40 h | Potency, µM (series often up to 46.1 µM), without a hit: at the highest dose activity change, negative = inhibition, hits mostly inhibitors | 220,000 compounds, 1.1% hits | AID 1688; note: % is set by controls: 0 for no effect and ±100 for the full control effect; nearly all actives have a fitted effect of over 60% in size
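Huntingtin Q103 exon 1–GFP aggregates in induced PC12 cells (100 nM tebufenozide) were quantified by cytometry from lysates, with compounds dosed in titration.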
NPSR antag – blocks cAMP signaling of the human neuropeptide S receptor; Q6W5P4; CHO-NPSR cells, cAMP TR-FRET, antagonist mode; 220,000 compounds, 1% hits; Potency, µM (series often up to 38.3 µM), inactives show top-dose activity change, negative = inhibition, actives largely listed as inhibitors; note: % is set by controls: 0 for no effect and ±100 for the full control effect; nearly all actives have a fitted effect of over 50% in size
Target sequence (Q6W5P4 whole entry, looked up): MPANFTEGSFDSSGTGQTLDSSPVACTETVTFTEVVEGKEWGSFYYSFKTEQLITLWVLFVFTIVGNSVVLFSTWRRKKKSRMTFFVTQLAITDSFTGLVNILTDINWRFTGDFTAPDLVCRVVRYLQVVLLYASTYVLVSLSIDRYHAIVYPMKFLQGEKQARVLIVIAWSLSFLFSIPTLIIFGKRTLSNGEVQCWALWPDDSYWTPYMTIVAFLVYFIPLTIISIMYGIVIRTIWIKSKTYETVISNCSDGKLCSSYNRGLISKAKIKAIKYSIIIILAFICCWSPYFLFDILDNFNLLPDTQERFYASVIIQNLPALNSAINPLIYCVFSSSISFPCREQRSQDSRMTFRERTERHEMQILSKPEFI
mIDH1 inhibitor – blocks human mutant IDH1 R132H enzyme. O75874. IDH1-R132H enzyme, NADPH consumption, diaphorase/resazurin fluorescence. Potency, µM (top dose mostly 76.6 µM), for the others: top-dose activity change, negative = inhibition, actives largely listed as inhibitors. 390,000 compounds, 0.093% hits. AID 602179; note: % is set by controls: 0 for no effect and ±100 for the full control effect; nearly all actives have a fitted effect of over 65% in size
Target sequence (O75874 whole entry R132H, stated change not applied): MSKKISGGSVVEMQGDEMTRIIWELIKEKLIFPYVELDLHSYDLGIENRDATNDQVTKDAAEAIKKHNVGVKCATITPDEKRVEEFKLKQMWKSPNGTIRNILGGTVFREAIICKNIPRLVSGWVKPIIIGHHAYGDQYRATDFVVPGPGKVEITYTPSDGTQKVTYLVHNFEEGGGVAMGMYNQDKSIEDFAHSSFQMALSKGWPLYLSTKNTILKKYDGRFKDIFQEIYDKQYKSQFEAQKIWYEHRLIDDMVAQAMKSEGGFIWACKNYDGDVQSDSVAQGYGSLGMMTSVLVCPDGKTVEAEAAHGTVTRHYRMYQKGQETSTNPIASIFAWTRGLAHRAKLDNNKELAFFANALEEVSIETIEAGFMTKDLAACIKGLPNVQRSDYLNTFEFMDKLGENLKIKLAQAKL
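IDH1-R132H (0.5 ug/mL dispensed) in pH 7.5 Tris buffer was preincubated 30 min with compound, then given a substrate mix of 0.016 mM NADPH and 2 mM alpha-KG for 80 min at room temperature; remaining NADPH was read by diaphorase/resazurin fluorescence.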
HTT cytoprotect – protects HTT-Q103 PC12 cells, measured by ATP; AID 1471; PC12 HTT-Q103 induced, cytoprotection, ATP luminescence, 40 h; Potency, µM (top dose mostly 56.4 µM), without a hit: cytoprotection (ATP increase), hits mostly activators; 230,000 compounds, 0.14% hits; note: % of control where 0% means no effect; nearly all actives have a fitted effect of over 45% in size
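ATP quantification (ATPlite) reports survival of PC12 cells in which tebufenozide, 100 nM final, switches on Htt exon 1 with 103 glutamines linked to GFP; compounds are titrated.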
AT treatment – potential ataxia-telangiectasia treatment; F2112 A-T fibroblasts, KAP-1 phosphorylation AlphaLISA; neocarzinostatin DNA damage 30 min before lysis; 320,000 compounds, 0.19% hits; Potency, µM (highest dose often 57.5 µM), for the others: at the highest dose activation, usual class: activators; note: % of control where 0% means no effect; nearly all actives have a fitted effect of over 45% in size
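hTERT-immortalized A-T patient fibroblasts (F2112), 500 cells/well in OPTI-MEM, 1% FBS, got compounds for 60 min, then NCS for 30 min at 37C. Lysates were then assayed for phospho-KAP-1 by AlphaLISA (anti-pKAP1 donor, anti-KAP1 acceptor beads), 6 hr at 25C.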
The depositor's hits bear a star; ? = inconclusive; . = no result shown; ! = not active in a repeat; [ ] = dose if it differs, or a comment. A selection: hits, their analogues and other compounds. The true share with any hit is near 1.1%. Calls come from the whole dose curve; as a rule, active = well fitted curve in the direction sought with a large enough effect; inconclusive = small, poorly fitted or top-dose-only effect, or another doubt; inactive = no such curve, though single readings can be large; an effect the other way counts as inactive or inconclusive. Potency is the fitted concentration of half-maximal effect.

SMILES	HTT aggregate	NPSR antag	mIDH1 inhibitor	HTT cytoprotect	AT treatment
N#Cc1c(-c2ccccc2)cc(C2CC2)nc1SCC(=O)c1cccs1	23.7%	?	0.0%	-16.9%	8.5%
CCCc1cc(C(=O)Nc2cccc(Cl)c2C)no1	.	.	6.4%	.	5.0%
COc1cc(C)ccc1OCCOc1cc(C)ccc1Cl	9.2%	10µM*	6.4%	0.4%	0.1%
CC(C)C[C@@H](NC(=O)[C@H](Cc1ccccc1)NC(=O)c1cnccn1)B(O)O	-14.7%	.	.	-79.3%	.
N#Cc1c(N)nc(SCC(=O)C23CC4CC(CC(C4)C2)C3)c(C#N)c1-c1ccc(Cl)cc1	21.4%	3.16µM*	-1.3%	-43.6%	.
CCOc1ccccc1NC1=CC(=O)CC(c2ccccc2)C1 (configuration not stated)	-4.8%	1.26µM*	4.8%	-41.4%	3.8%
O=C1C=CC2=C3c4cc(O)c(O)cc4C[C@@]3(O)COC2=C1O	.	.	.	-12.8%	.
O=C(COC(=O)CNC(=O)c1ccc([N+](=O)[O-])o1)Nc1ncc(Cl)cc1Cl	.	.	4.1%	.	35.5µM*
O=C(O)Cn1cc(/C=C/[N+](=O)[O-])c2ccccc21	0.4%	-47.8%	-6.9%	.	2.2%
O=C(COc1ncnc2ccc(Br)cc12)Nc1ccc(N2CCOCC2)cc1	-16.2%	-17.1%[46.1 µM]	4.4%	-26.0%	1.8%
CC1(C)CC(N2CCCC2)=CC(=[N+]2CCCCCC2)C1	2µM*	12.7%	0.4%	-64.9%	1.1%
CC(c1ccon1)N(C)Cc1cn(C)nc1-c1ccc2c(c1)OCCO2 (configuration not stated)	-17.3%[9.22 µM]	-3.3%	4.0%	12.4%[10 µM]	-7.0%
Fc1ccc(Nc2nc(SCc3ccccc3F)nc3ccccc23)cc1	.	.	4.2%	.	.
CC1(C)N=C(N)N=C(N)N1c1cccc(CN)c1	-8.1%[9.22 µM]	19.8%	0.0%	-11.0%[10 µM]	28.2µM*
CCOc1ccc(N=c2cc(-c3ccc(OC)cc3)oc3ccccc23)cc1	3.16µM*	-20.4%[46.1 µM]	2.6%	-8.2%[10 µM]	-3.4%
CC1=C(Cl)C2=NS(=O)(=O)CCN2C=C1Cl	0.112µM*	9.6%	0.1%	.	16.9%
COc1cc(/C=N/Nc2nc(Nc3ccccc3)nc(-n3nc(C)cc3C)n2)cc(OC)c1OC	?	-24.2%	2.9%	-9.9%[10 µM]	-4.2%
COc1ccc(C2/C=C\CN(C(=O)C3CCCCC3)CC(=O)N2Cc2ccc(F)cc2)cc1 (configuration not stated)	11.4%[9.22 µM]	-14.4%	-0.1%	-6.9%[10 µM]	25.8%
CCOC(=O)CSc1nc2ccccc2c(=O)n1CCN1CCOCC1	0.2%	-4.9%[46.1 µM]	10.8%	38.1%[10 µM]	0.9%
O=c1nc(N/N=C/c2ccccn2)cn[nH]1	8.91µM*	-32.1%	0.0%	-151.5%	10.3%
O=c1[nH]cc(CS(=O)(=O)Cc2c[nH]c(=O)[nH]c2=O)c(=O)[nH]1	.	.	.	6.1%[10 µM]	.
O=C(COC(=O)CNC(=O)c1ccc([N+](=O)[O-])o1)Nc1ncc(C(F)(F)F)cc1Cl	.	.	-3.9%	.	22.4µM*
Cn1c(N=Nc2ccc(N3CCOCC3)cc2)[n+](C)c2ccccc21	.	7.94µM*	30.7%	.	-6.7%
OC(COc1ccccc1F)CN1CCC(Cc2ccccc2)CC1 (configuration not stated)	.	.	11.5%	.	-2.6%
COc1cc(/C=C(/C(=O)c2cccs2)c2nc3ccccc3[nH]2)ccc1O	?	10µM*	-4.7%	-2.3%	25.1µM*
SMILES	HTT aggregate	NPSR antag	mIDH1 inhibitor	HTT cytoprotect	AT treatment
COc1ccc(C(C(=O)NC2CCCCC2)N(C(=O)Cc2c[nH]c3ccccc23)c2ccccc2C)cc1OC (configuration not stated)	-17.3%	-21.8%	-0.8%	-14.9%[10 µM]	-5.4%
Cc1cc(C)c(C#N)c(N2CCN(c3ccc(F)cc3)CC2)n1	.	.	-3.2%	.	-0.7%
COc1cccc(/C=N/NC(=O)CSc2nnc(C)n2-c2ccccc2)c1O	7.94µM*	-16.3%[46.1 µM]	0.7%	-54.3%	-0.5%
CCC1CCCCN1CCCNC(=O)c1ccc2c(c1)N(Cc1ccccc1F)C(=O)c1ccccc1S2(=O)=O (configuration not stated)	.	.	8.7%	.	.
CCN1C(=O)[C@H]2[C@H]3[C@H](O)[C@H](O)C/C(=N/O[C@@H](C)c4cc(-c5c(C)cc(C)cc5C)no4)[C@@H]3CC[C@@H]2C1=O	.	.	.	-7.4%[10 µM]	.
O=C(/C(=C\c1ccccc1)c1nc2ccccc2[nH]1)c1ccc(Cl)cc1	?	10µM*	-3.2%	-54.4%[10 µM]	7.8%
Cc1cc(C)cc(OCC(=O)NCC(c2ccc(Cl)cc2)N2CCCCC2)c1 (configuration not stated)	.	.	0.0%	.	.
COc1ccc(C2C=C(c3ccc(Br)s3)Nc3ncnn32)cc1OC (configuration not stated)	11.2µM*	-2.6%[46.1 µM]	.	-49.0%[10 µM]	0.0%
O=C1/C(=C/c2ccc([N+](=O)[O-])cc2)C=C(c2ccccc2)N1c1ccc(O)cc1	-8.8%	12.6µM*	3.0%	-109.9%	2.6%
CC#N	.	.	.	-2.5%	.
O=C(O)C[C@@H](C(=O)O)C1c2ccccc2-c2ccccc21	.	.	.	4.0%[10 µM]	.
COc1ccc(CNC(=O)CCc2c(C)nn(-c3ccc(N4CCCCC4)nn3)c2C)cc1	.	.	-2.4%	.	.
CCC(=O)Nc1cccc(C2=NN(c3ccccc3)C(c3ccc(OC)cc3)C2)c1 (configuration not stated)	.	.	2.7%	.	22.4µM*
Cc1ccc(C(C)C)c(OCCCN2CCc3ccccc3C2)c1	.	.	10.6%	.	?
O=C1C(=O)c2ccccc2C(O)=C1c1ccccc1F	-27.0%[9.22 µM]	12.6µM*	2.0%	-16.6%[10 µM]	-4.5%
CCCCCCCCCCCCCCCCCCNC(=O)OC[C@@H](COP(=O)([O-])OCC[n+]1ccsc1)OC	.	.	.	43.5%[1.9 µM]	.
CCCCN(C)C1=CC2=CC(=C(C#N)C#N)CCC2CC1 (configuration not stated)	0.316µM*	-34.1%	0.6%	5.9%[10 µM]	4.1%
CCCCC1CCC(C(=O)N2CC(=O)Nc3ccc(C)cc3C2c2ccc(F)cc2)CC1 (configuration not stated)	.	.	7.0%	.	.
O=S(=O)(c1cccc(F)c1)N1CCC(Oc2ccc(-n3cnnn3)cc2)CC1	.	.	4.2%	.	.
O=c1[nH]cnc2c1ncn2C1OC(CO)C(O)C1O (configuration not stated)	-5.9%	.	24.4%	8.91µM*!	.
O=[N+]([O-])/C=C/c1cn(Cc2ccccc2)c2ccccc12	?	10µM*	?	-72.1%	?
Cc1ccc(C(C)C)c(OCC(O)CN(C)Cc2ccccc2)c1 (configuration not stated)	.	.	6.1%	.	1.8%
O=S(=O)(c1ccc(Cl)cc1)N1CCN(Cc2ccc(O)c3ncccc23)CC1	5.01µM*	-1.5%	7.4%	.	-1.8%
CC(=O)c1cccc(N(C(=O)Cn2nnc3ccccc32)C(C(=O)NCc2ccccc2)c2ccc(F)cc2)c1 (configuration not stated)	.	.	-17.3%	.	.
Cc1ccc(S(=O)(=O)CC2CSc3nc4ccccc4n32)cc1 (configuration not stated)	7.08µM*	24.6%[46.1 µM]	2.0%	3.98µM*	2.3%
CCOC(=O)c1ccc(NC(=O)COc2cc3oc(=O)c(CC(C)O)c(C)c3cc2Cl)cc1 (configuration not stated)	6.7%[9.22 µM]	2.8%	-10.0%	4.1%[10 µM]	4.2%
Cn1cc([N+](=O)[O-])c(C(=O)Nc2ccn(Cc3c(F)c(F)cc(F)c3F)n2)n1	.	4.8%[46.1 µM]	4.9%	10µM*	-4.7%
